We go through 40 molecules from PubChem BioAssay (NCI).

About 83,000 compounds went through this panel and 20% of them were active in at least one assay; those are over-represented in the sample as a whole.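 Note: values are percent growth. 100 is the growth of untreated cells, values between 100 and 0 indicate rising inhibition; between -100 and 0 indicates cell death.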 Activity calls are given as the source filed them. Rule for the calls: active = growth percent below 10; inactive = the rest.

For one assay, the system named is BT-549 breast. The assay is described as follows: NCI-60 one-dose screen, 48 h (100 = growth as untreated, 0 = no growth, -100 = all killed). To be noted: 10 µM unless noted.
In the case of `Cc1[nH]c(C(=O)Nc2ccccc2OC2CCNCC2)c(Cl)c1Cl`, the growth is 74.2% (inactive). Still for that read-out and setting: next, `O=C(Nc1cccc(Cl)c1)Nc1cccc(Cn2c(=O)[nH]c3ccc(Oc4ncccn4)cc3c2=O)c1`: 48% (inactive); `CCCCCCC12CCC(=O)N1CCc1cncn12` (configuration not stated): 114% (inactive). Regarding `CCCC/C(CC)=N\NS(=O)(=O)c1ccc([N+](=O)[O-])cc1`, the growth is 114% (inactive). In the case of `C[C@@H](CO)[C@@H]1CCC=C2CC[C@]3(C)[C@H](CC[C@@H]4[C@@]5(C)CCCNC(C)(C)[C@@H]5CC[C@]43C)[C@H]21`, the growth is 81.5% (inactive). For the molecule `O=C1NC2(Nc3ccccc31)C(=O)Nc1c(Cl)cc(Cl)cc12` (configuration not stated), the growth was 99.3% (inactive). On the same count and under the same terms, the same measure for `CSc1nc2ccccc2cc1/C=[N+](\[O-])c1ccccc1`: 66.1% (inactive). Regarding `O=C(NCCNc1nccc(Nc2ccc(S(=O)(=O)Nc3ccccn3)cc2)n1)c1cccc([N+](=O)[O-])c1`, the growth was 96.9% (inactive). Regarding `COc1ccc(CN2c3ccccc3Sc3ccccc32)cc1F`, the growth was 49.9% (inactive). With `CCCCC1=C(P(=O)(O)O)N[C@H](C(=O)O)CS1`, the growth is 102% (inactive). On to `Nc1ncnc2c1C(c1ccccc1)c1ccc3ccccc3c1O2` (configuration not stated), for which the growth was 73.3% (inactive).

Regarding `O=c1c2cccc3c(N4CCCC4)ccc(c32)c2nc3ccccc3n12`, the growth was 71.2% (inactive).

As for `CCN(CC)CCCCCNc1cc(OC(=O)c2ccc(Cl)cc2)cc2cccnc12`, the growth is 98% (inactive). Take `CSc1oc(C)nc1[P+](c1ccccc1)(c1ccccc1)c1ccccc1`: the growth was 43.4% (inactive). For the molecule `COc1ccc(-c2ccc(=O)oc2-c2cc(OC)c(OC)c(OC)c2)cc1O`, the growth is 5.78% (active). The same measure, in the same setting: the same measure for `C=C1CC[C@@H]2[C@](C)(COC(C)=O)[C@H](OC(C)=O)CC[C@@]2(C)[C@@H]1CC(Nc1ccc(S(=O)(=O)Nc2ncccn2)cc1)C1=CCOC1=O` (some centres not stated): -32% (active).

In the case of `C=CCOC(=O)Nc1cccn([C@H](Cc2ccccc2)C(=O)NCCC(C)C)c1=O`, the growth is 132% (inactive). Turning to `Cc1[nH]c(C(=O)Nc2ccc(C(=O)N3CCN(c4cc5c(cc4F)c(=O)c(C(=O)O)cn5C4CC4)CC3)cc2OC(C)C)c(Cl)c1Cl`, the growth was 75.7% (inactive). Take `CC1CCN(S(=O)(=O)c2ccc(S(=O)(=O)N3CCCC(c4nc5c(nnn5Cc5cccc(Cl)c5)c(=O)[nH]4)C3)cc2)CC1` (configuration not stated): the growth was 67.9% (inactive). With `N#Cc1c(-c2ccc(Cl)cc2)c(C#N)c2c(C#N)c(N)nn2c1N`, the growth was 75.5% (inactive). Same read-out and setting: next, `O=C(Nn1c2c(sc1=NC1CC1)C(=O)c1ccccc1C2=O)c1cc2ccc1CCc1ccc(cc1)CC2`: 37.2% (inactive). Regarding `Nc1nc2ccc(-c3nc4ccc5[nH]ncc5c4c4c3CCCC4)cc2s1`, the growth is 106% (inactive). With `CCOC(=O)c1c(NC(=O)c2ccc(Cl)cc2)sc2c(CN(C)C)c(O)ccc12`, the growth was 100% (inactive). As for `N#Cc1nc(-c2ccc(F)cc2)oc1S(=O)(=O)N1CCCCC1`, the growth is 80% (inactive).

`CCOC(=O)n1ccn(C)c1=S`: the growth is 98.7% (inactive). Take `O=C(Nc1ccc(Oc2cccc(F)c2)c(Cl)c1)c1cccnc1`: the growth was 48.6% (inactive). `O=C1/C(=C/c2cccc(F)c2)CN(C(=O)C(Cl)Cl)C/C1=C\c1cccc(F)c1`: the growth is -81.1% (active).

The subject of another assay is MDA-MB-435 melanoma. The description is as above. As to conditions: 10 µM unless noted.
Take `COC12C=C/C(=C(/C(=O)OCc3ccncn3)C(=O)CCCCCCCCC3(OC)C=C/C(=C(/C(=O)OCc4ccncn4)C(=O)CCCCCCCC1)O3)O2`: the growth is -34.4% (active). On to `CN(/C(N)=N/N=C/c1c2ccccc2cc2ccccc12)C1CCCCC1`, for which the growth is 57.5% (inactive). Turning to `Cn1cc(-c2csc(-c3c[nH]c4ccc(Br)cc34)n2)c2ccnc(Cl)c21`, the growth was 78.5% (inactive).

As for `COC(=O)c1nc(-c2ccc(C)cc2)oc1S(=O)(=O)c1cccc(OC)c1`, the growth was 100% (inactive). Take `CCCCn1c(=O)[nH]c(N)c([C@@H]2c3c([nH]c(=O)n(CCCC)c3=O)Oc3ccc4ccccc4c32)c1=O`: the growth was 5.95% (active). For `O=C(O)c1cn(C2CC2)c2cc(N3CCN(C(=O)N(c4ccccc4)c4nc(-c5ccccc5)cs4)CC3)c(F)cc2c1=O`, the growth is 8.3% (active).

Turning to `CCC(C)(C)C(=O)O[C@H]1C[C@@H](C)C=C2C=C[C@H](C)[C@H](CC[C@@H]3CC(SCCN)CC(=O)O3)[C@H]21` (some centres not stated), the growth is 93.3% (inactive).

Consider `COc1cc(OC)c(NC(=O)c2cc3ccccc3cc2O)cc1Cl`, for which the growth was 22.7% (inactive). The same measure, in the same setting: next, `O=C(Nc1cccc2ccccc12)NC1CC1`: 113% (inactive); `COc1ccc(C(=O)c2cc3c(N)c(C(=O)Nc4ccc(C)cc4)sc3nc2C)cc1`: -42.9% (active); `CCCCCCCCCCCCCCCCCCOc1ccccc1CC(=O)OCC[N+](C)(C)C`: 31.5% (inactive). Same read-out and setting: next, `C=CC[Se]C(=O)Cc1c(C)n(C(=O)c2ccc(Cl)cc2)c2ccc(OC)cc12`: 8.15% (active); `Cc1cc(N2CCCCC2)cc(C)c1-c1csc(NC(=O)c2ccncc2)n1`: 37.1% (inactive); `Cc1[nH]c(C(=O)Nc2ccccc2OC2CCNCC2)c(Cl)c1Cl`: -40.3% (active).

For `O=C(Nc1cccc(Cl)c1)Nc1cccc(Cn2c(=O)[nH]c3ccc(Oc4ncccn4)cc3c2=O)c1`, the growth is 42.6% (inactive). Turning to `CCCCCCC12CCC(=O)N1CCc1cncn12` (configuration not stated), the growth was 105% (inactive). Regarding `CCCC/C(CC)=N\NS(=O)(=O)c1ccc([N+](=O)[O-])cc1`, the growth is 107% (inactive).

Turning to `C[C@@H](CO)[C@@H]1CCC=C2CC[C@]3(C)[C@H](CC[C@@H]4[C@@]5(C)CCCNC(C)(C)[C@@H]5CC[C@]43C)[C@H]21`, the growth is 7.57% (active).

On to `O=C1NC2(Nc3ccccc31)C(=O)Nc1c(Cl)cc(Cl)cc12` (configuration not stated), for which the growth is 103% (inactive). Turning to `CSc1nc2ccccc2cc1/C=[N+](\[O-])c1ccccc1`, the growth is 45.9% (inactive).

`O=C(NCCNc1nccc(Nc2ccc(S(=O)(=O)Nc3ccccn3)cc2)n1)c1cccc([N+](=O)[O-])c1`: the growth is 103% (inactive). Take `COc1ccc(CN2c3ccccc3Sc3ccccc32)cc1F`: the growth is -33.5% (active). Regarding `CCCCC1=C(P(=O)(O)O)N[C@H](C(=O)O)CS1`, the growth was 101% (inactive).

As to `Nc1ncnc2c1C(c1ccccc1)c1ccc3ccccc3c1O2` (configuration not stated), the growth was 79.3% (inactive). For the molecule `O=c1c2cccc3c(N4CCCC4)ccc(c32)c2nc3ccccc3n12`, the growth is 103% (inactive). For the molecule `CCN(CC)CCCCCNc1cc(OC(=O)c2ccc(Cl)cc2)cc2cccnc12`, the growth was 120% (inactive).

Regarding `CSc1oc(C)nc1[P+](c1ccccc1)(c1ccccc1)c1ccccc1`, the growth was 41% (inactive). For `COc1ccc(-c2ccc(=O)oc2-c2cc(OC)c(OC)c(OC)c2)cc1O`, the growth is -37.5% (active). On to `C=C1CC[C@@H]2[C@](C)(COC(C)=O)[C@H](OC(C)=O)CC[C@@]2(C)[C@@H]1CC(Nc1ccc(S(=O)(=O)Nc2ncccn2)cc1)C1=CCOC1=O` (some centres not stated), for which the growth was -14.8% (active). For `C=CCOC(=O)Nc1cccn([C@H](Cc2ccccc2)C(=O)NCCC(C)C)c1=O`, the growth was 108% (inactive). Regarding `Cc1[nH]c(C(=O)Nc2ccc(C(=O)N3CCN(c4cc5c(cc4F)c(=O)c(C(=O)O)cn5C4CC4)CC3)cc2OC(C)C)c(Cl)c1Cl`, the growth was 88.5% (inactive).

Take `CC1CCN(S(=O)(=O)c2ccc(S(=O)(=O)N3CCCC(c4nc5c(nnn5Cc5cccc(Cl)c5)c(=O)[nH]4)C3)cc2)CC1` (configuration not stated): the growth was -30.9% (active). For `N#Cc1c(-c2ccc(Cl)cc2)c(C#N)c2c(C#N)c(N)nn2c1N`, the growth was 95.4% (inactive).

On to `O=C(Nn1c2c(sc1=NC1CC1)C(=O)c1ccccc1C2=O)c1cc2ccc1CCc1ccc(cc1)CC2`, for which the growth is -93.2% (active). For the molecule `Nc1nc2ccc(-c3nc4ccc5[nH]ncc5c4c4c3CCCC4)cc2s1`, the growth is 111% (inactive).

Turning to `CCOC(=O)c1c(NC(=O)c2ccc(Cl)cc2)sc2c(CN(C)C)c(O)ccc12`, the growth is 76.7% (inactive). Take `N#Cc1nc(-c2ccc(F)cc2)oc1S(=O)(=O)N1CCCCC1`: the growth is 83.8% (inactive).

Take `CCOC(=O)n1ccn(C)c1=S`: the growth was 102% (inactive).

For `O=C(Nc1ccc(Oc2cccc(F)c2)c(Cl)c1)c1cccnc1`, the growth is 1.64% (active). Take `O=C1/C(=C/c2cccc(F)c2)CN(C(=O)C(Cl)Cl)C/C1=C\c1cccc(F)c1`: the growth is -90.2% (active).
